Inconclusive results are not listed. Entries that show only a call come without a potency. A number with no mark means an inactive call. Activity calls are given as the source filed them. Unless noted, calls follow the shape of the dose curve; as a rule, active = well fitted curve in the direction sought with a large enough effect in the repeat runs; inconclusive = weak or mixed curves; inactive = no such curve, though single readings can be large; an effect the other way counts as inactive or inconclusive.
Assays:
[1] = qHTS assay to identify aromatase inhibitors - cell viability counter screen (AID 743084);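 also: cells stimulated with testosterone during compound exposure; nearly all actives have a fitted effect of over 55% in size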; also: potency is read from the fitted curve at half-maximal effect
[2] = biological target: Aryl hydrocarbon receptor (Homo sapiens) (UniProt P35869); assay: qHTS assay to identify small molecule that activate the aryl hydrocarbon receptor (AhR) signaling pathway (AID 743085); also: nearly all actives have a fitted effect of over 15% in size; also: potency is read from the fitted curve at half-maximal effect;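 as to activation: HG2L7.5c1 human HepG2 liver cells with stably integrated DRE-driven firefly reporter; series mostly up to about 70 µM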
Aryl hydrocarbon receptor (Homo sapiens), sequence (P35869 whole entry, looked up): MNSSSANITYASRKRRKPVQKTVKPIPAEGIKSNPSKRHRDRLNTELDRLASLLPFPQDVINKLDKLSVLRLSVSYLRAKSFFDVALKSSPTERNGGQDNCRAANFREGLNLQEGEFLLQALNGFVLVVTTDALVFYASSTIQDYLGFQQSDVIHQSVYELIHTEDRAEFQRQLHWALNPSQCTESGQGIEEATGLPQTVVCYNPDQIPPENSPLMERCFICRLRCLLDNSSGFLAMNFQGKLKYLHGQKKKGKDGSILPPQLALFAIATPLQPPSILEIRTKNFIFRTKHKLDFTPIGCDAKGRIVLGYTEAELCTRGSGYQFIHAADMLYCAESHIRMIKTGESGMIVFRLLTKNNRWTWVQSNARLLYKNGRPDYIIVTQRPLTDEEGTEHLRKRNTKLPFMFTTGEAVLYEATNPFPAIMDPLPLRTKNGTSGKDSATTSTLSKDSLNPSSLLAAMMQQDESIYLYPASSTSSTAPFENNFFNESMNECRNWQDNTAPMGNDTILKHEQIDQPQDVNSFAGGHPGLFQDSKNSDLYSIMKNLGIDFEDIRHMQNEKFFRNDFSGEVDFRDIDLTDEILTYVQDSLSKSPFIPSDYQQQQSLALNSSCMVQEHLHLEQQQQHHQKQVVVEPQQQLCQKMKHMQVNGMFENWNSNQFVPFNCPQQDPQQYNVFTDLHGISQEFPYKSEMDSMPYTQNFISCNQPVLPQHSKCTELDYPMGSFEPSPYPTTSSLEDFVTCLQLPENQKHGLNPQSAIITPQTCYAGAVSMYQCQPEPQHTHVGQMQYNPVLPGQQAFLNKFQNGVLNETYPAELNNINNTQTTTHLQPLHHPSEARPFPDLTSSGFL
Method in brief: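 AhR agonist activity is inferred from enhanced light output of a DRE-controlled firefly luciferase reporter in HepG2 cells, measured with ONE-Glo following 24 h treatment at 37C.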

[3] = qHTS assay to identify small molecule that activate the aryl hydrocarbon receptor (AhR) signaling pathway - cell viability counter screen (AID 743086);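 also: HepG2 liver cells carrying the AhR DRE luciferase reporter; series mostly up to about 70 µM; nearly all actives have a fitted effect of over 45% in size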
Method in brief: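 HepG2-AhR-luc (HG2L7.5c1) cells, 4000/well, treated 24 h at 37 C with compound; viability measured as CellTiter-Fluor fluorescence after 30 min in the same wells as the luciferase read.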

[4] = biological target: Peroxisome proliferator-activated receptor gamma (Homo sapiens) (UniProt P37231); assay: qHTS assay to identify small molecule agonists of the peroxisome proliferator-activated receptor gamma (PPARg) signaling pathway (AID 743094; active = well fitted activation curve with a large enough effect in the signal ratio in the repeat runs, not every such curve was filed as active; the % refers to the signal ratio)
Peroxisome proliferator-activated receptor gamma (Homo sapiens), sequence (P37231 whole entry, looked up): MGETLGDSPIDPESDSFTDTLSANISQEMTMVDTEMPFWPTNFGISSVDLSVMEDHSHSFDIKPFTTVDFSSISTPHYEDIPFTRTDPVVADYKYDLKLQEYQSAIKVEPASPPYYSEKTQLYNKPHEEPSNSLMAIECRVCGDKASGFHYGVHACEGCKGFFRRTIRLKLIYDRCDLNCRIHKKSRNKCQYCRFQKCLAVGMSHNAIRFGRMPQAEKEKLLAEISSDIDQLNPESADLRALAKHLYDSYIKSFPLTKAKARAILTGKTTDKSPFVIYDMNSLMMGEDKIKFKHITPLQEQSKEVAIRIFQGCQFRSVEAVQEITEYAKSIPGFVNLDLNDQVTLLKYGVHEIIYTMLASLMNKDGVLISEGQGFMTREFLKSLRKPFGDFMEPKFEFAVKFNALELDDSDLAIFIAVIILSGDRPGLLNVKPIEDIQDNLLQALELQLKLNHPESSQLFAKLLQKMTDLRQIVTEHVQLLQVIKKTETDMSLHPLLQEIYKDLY
Method in brief: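 HEK293H PPARg-bla cells, 5 h settle at 37C/5% CO2; compound (DMSO) 17 h, 37C; B/G FRET substrate 1 h RT; fluorescence intensity read-out. qHTS format.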

[5] = biological target: Peroxisome proliferator-activated receptor gamma (Homo sapiens) (UniProt P37231); assay: qHTS assay to identify small molecule antagonists of the peroxisome proliferator-activated receptor gamma (PPARg) signaling pathway (AID 743191; calls by dose curve; also: series mostly up to about 63 µM; nearly all actives have a fitted effect of over 30% in size)
Method in brief: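 GeneBLAzer PPARg UAS-bla HEK293H cells, 5 h post-plating, exposed to compounds 17 h at 37C. LiveBLAzer B/G FRET substrate added for 1 h at room temperature; beta-lactamase reporter read by fluorescence intensity.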

[6] = qHTS assay to identify small molecule antagonists of the peroxisome proliferator-activated receptor gamma (PPARg) signaling pathway - cell viability counter screen (AID 743194); details: Potency: co-treated with 50 nM rosiglitazone; also: nearly all actives have a fitted effect of over 55% in size
Method in brief: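 Cytotoxicity counter screen in PPARg-bla HEK293H cells, same wells as reporter assay. Compounds plus 50 nM rosiglitazone (final) for 17 h at 37 C, then viability read by CellTiter-Glo luminescence.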

[7] = qHTS assay for small molecule agonists of the antioxidant response element (ARE) signaling pathway - cell viability counter screen (AID 743203; calls by dose curve; also: nearly all actives have a fitted effect of over 55% in size)
Method in brief: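 Luminescence read-out (CellTiter-Glo, 30 min at room temperature) measured cell viability in the same wells as the ARE beta-lactamase reporter. HepG2 ARE-bla cells were treated with compounds for 16 hrs at 37C/5% CO2.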

[8] = qHTS assay to identify small molecule agonists of the peroxisome proliferator-activated receptor delta (PPARd) signaling pathway - cell viability counter screen (AID 743211); also: nearly all actives have a fitted effect of over 55% in size
Method in brief: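 qHTS cell viability: PPARd-bla HEK293H; 17 h cpd, 37C; CellTiter-Glo, luminescence at 30 min RT.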

[9] = biological target: Peroxisome proliferator-activated receptor delta (Homo sapiens) (UniProt Q03181); assay: qHTS assay to identify small molecule agonists of the peroxisome proliferator-activated receptor delta (PPARd) signaling pathway (AID 743212; calls by dose curve)
Peroxisome proliferator-activated receptor delta (Homo sapiens), sequence (Q03181 whole entry, looked up): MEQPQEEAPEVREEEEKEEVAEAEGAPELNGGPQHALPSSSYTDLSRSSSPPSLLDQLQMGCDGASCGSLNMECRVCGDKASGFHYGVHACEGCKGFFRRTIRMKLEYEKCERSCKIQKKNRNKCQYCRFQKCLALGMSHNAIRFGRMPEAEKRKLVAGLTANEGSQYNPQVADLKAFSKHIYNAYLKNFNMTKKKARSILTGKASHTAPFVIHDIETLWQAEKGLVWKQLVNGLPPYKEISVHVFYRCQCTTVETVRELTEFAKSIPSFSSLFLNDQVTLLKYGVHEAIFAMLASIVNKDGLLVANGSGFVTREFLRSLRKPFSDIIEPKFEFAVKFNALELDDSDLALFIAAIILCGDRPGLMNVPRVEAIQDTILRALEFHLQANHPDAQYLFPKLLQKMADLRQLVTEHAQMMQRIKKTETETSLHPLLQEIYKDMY
Method in brief: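 Read-out: beta-lactamase FRET fluorescence after 2 h room-temperature incubation with LiveBLAzer B/G substrate. Cells were HEK293H carrying a UAS-bla reporter for PPARd, treated at 37 C with DMSO-dissolved compounds.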

[10] = biological target: Peroxisome proliferator-activated receptor delta (Homo sapiens) (UniProt Q03181); assay: qHTS assay to identify small molecule antagonists of the peroxisome proliferator-activated receptor delta (PPARd) signaling pathway (AID 743215; active = well fitted inhibition curve with a large enough effect in the signal ratio in the repeat runs, not every such curve was filed as active; the % refers to the signal ratio;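 also: cells stimulated with agonist L165041 at 300 nM final during compound exposure; series mostly up to about 62 µM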)
Method in brief: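 HEK293H GeneBLAzer PPARd UAS-bla reporter cells; cpd + L165041 300 nM final, 17 h 37 C; LiveBLAzer B/G FRET substrate 2 h RT; fluorescence intensity read-out. Antagonist mode.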

[11] = biological target: Bile acid receptor (Homo sapiens) (UniProt Q96RI1); assay: qHTS assay to identify small molecule antagonists of the farnesoid-X-receptor (FXR) signaling pathway (AID 743217; active = well fitted inhibition curve with a large enough effect in the signal ratio in the repeat runs, not every such curve was filed as active; the % refers to the signal ratio)
Bile acid receptor (Homo sapiens), sequence (Q96RI1 whole entry, looked up): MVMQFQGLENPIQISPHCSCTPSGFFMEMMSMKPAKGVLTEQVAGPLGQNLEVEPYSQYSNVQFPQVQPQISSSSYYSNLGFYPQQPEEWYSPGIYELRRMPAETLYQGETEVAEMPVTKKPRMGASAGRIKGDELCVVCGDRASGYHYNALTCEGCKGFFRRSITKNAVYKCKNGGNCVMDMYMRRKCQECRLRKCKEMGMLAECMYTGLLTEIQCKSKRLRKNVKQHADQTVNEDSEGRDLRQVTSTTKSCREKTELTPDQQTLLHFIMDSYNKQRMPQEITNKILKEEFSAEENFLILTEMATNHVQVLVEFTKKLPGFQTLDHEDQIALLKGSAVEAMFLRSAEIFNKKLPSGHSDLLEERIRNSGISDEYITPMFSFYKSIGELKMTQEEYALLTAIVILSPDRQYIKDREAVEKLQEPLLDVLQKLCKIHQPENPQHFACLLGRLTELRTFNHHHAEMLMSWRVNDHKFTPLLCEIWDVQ
Method in brief: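 Read-out: beta-lactamase FRET fluorescence (LiveBLAzer B/G substrate, 2 h, room temperature) in GeneBLAzer FXR-UAS-bla HEK 293T cells. Compounds were co-dosed with 50 uM chenodeoxycholic acid (final) and incubated 16 h at 37 °C.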

[12] = qHTS assay to identify small molecule agonists of the farnesoid-X-receptor (FXR) signaling pathway - cell viability counter screen (AID 743218); also: nearly all actives have a fitted effect of over 45% in size
Method in brief: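 Luminescence from CellTiter-Glo, read after 30 min at RT, reports viability of GeneBLAzer FXR-UAS-bla HEK 293T cells treated 16 h with compounds in the wells used for the beta-lactamase reporter.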

[13] = biological target: Bile acid receptor (Homo sapiens) (UniProt Q96RI1); assay: qHTS assay to identify small molecule agonists of the farnesoid-X-receptor (FXR) signaling pathway (AID 743220; active = well fitted activation curve with a large enough effect in the signal ratio in the repeat runs, not every such curve was filed as active; the % refers to the signal ratio)
Method in brief: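 FXR-UAS-bla HEK 293T cells carrying a UAS-driven beta-lactamase reporter were plated for 5 h at 37C/5% CO2, then exposed to DMSO-dissolved Tox21 10K compounds for 16 h at 37C. A LiveBLAzer B/G FRET substrate was loaded for 2 h at room temperature before fluorescence reading.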

[14] = qHTS assay for small molecule activators of the heat shock response signaling pathway - cell viability counter screen (AID 743209); also: nearly all actives have a fitted effect of over 50% in size
Method in brief: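 HSE-bla HeLa; 1500 cells/well; overnight 37 C, 5% CO2; compound 5 h 37 C; LiveBLAzer B/G substrate 2.5 h RT; CellTiter-Glo 30 min RT; luminescence.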

[15] = qHTS assay for small molecule activators of the heat shock response signaling pathway (AID 743210; active = well fitted activation curve with a large enough effect in the signal ratio in the repeat runs, with a control signal flat, not every such curve was filed as active; the % refers to the signal ratio;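 also: HeLa cells with beta-lactamase reporter driven by heat shock elements; series mostly up to about 63 µM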)
Method in brief: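 Beta-lactamase reporter read-out: FRET substrate fluorescence after 2.5 h at RT, following 5 h compound treatment at 37 C of HeLa cells carrying HSE-driven bla reporter; quantitative HTS format.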

[16] = qHTS assay to identify small molecule antagonists of the peroxisome proliferator-activated receptor delta (PPARd) signaling pathway - cell viability counter screen (AID 743213); also: nearly all actives have a fitted effect of over 50% in size
Method in brief: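 In this counter screen, HEK293H cells carrying a UAS-beta-lactamase reporter are co-treated with test compounds and 300 nM L165041 (final) for 17 h at 37 C; cell viability is quantified by CellTiter-Glo luminescence.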

[17] = qHTS assay to identify small molecule antagonists of the farnesoid-X-receptor (FXR) signaling pathway - cell viability counter screen (AID 743221; active = well fitted cell-killing curve with a large enough effect in the repeat runs, not every such curve was filed as active; also: nearly all actives have a fitted effect of over 50% in size)
Method in brief: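 After a 5 h settling period, FXR-bla HEK 293T cells receive compound and chenodeoxycholic acid (50 uM final) and incubate 16 h at 37 C; CellTiter-Glo luminescence, read after 30 min at room temperature, reports cell viability.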

[18] = biological target: Vitamin D3 receptor (Homo sapiens) (UniProt P11473); assay: qHTS assay to identify small molecule agonists of the vitamin D receptor (VDR) signaling pathway (AID 743222; calls by dose curve)
Vitamin D3 receptor (Homo sapiens), sequence (P11473 whole entry, looked up): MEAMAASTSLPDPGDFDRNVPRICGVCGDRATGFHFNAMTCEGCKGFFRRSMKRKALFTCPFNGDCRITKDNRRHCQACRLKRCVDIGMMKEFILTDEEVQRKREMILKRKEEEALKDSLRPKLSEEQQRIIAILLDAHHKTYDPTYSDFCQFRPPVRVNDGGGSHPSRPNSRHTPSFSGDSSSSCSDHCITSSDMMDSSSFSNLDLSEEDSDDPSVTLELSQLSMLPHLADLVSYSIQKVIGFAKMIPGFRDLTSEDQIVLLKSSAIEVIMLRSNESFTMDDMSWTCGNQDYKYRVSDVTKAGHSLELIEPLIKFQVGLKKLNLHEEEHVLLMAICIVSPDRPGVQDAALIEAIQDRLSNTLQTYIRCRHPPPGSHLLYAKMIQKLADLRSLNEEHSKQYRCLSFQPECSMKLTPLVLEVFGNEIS
Method in brief: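 Beta-lactamase reporter readout (LiveBLAzer B/G FRET, 2 h RT) in VDR-bla cells after 16 h compound treatment at 37C, 5% CO2; cells pre-incubated 4 h before pin transfer of DMSO solutions.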

[19] = biological target: Vitamin D3 receptor (Homo sapiens) (UniProt P11473); assay: qHTS assay to identify small molecule antagonists of the vitamin D receptor (VDR) signaling pathway (AID 743223; active = well fitted inhibition curve with a large enough effect in the signal ratio in the repeat runs, not every such curve was filed as active; the % refers to the signal ratio)
Method in brief: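 Reporter line VDR-bla; stimulus 1alpha,25-(OH)2 vitamin D3, 3 nM final; compound co-addition, 16 h 37C/5% CO2; LiveBLAzer B/G substrate 2 h RT; fluorescence intensity.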

[20] = qHTS assay for small molecule agonists of the antioxidant response element (ARE) signaling pathway (AID 743202; active = well fitted activation curve with a large enough effect in the signal ratio in the repeat runs, not every such curve was filed as active; the % refers to the signal ratio)
Method in brief: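 HepG2 ARE-bla reporter line, 2,000 cells/well; 5 h preincubation 37 C/5% CO2; compound (DMSO) 16 h 37 C; B/G FRET substrate 2 h RT; fluorescence intensity.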

| Compound | Potency [1] | Potency [2] | Potency [3] | Potency [4] | Potency [5] | Potency [6] | Potency [7] | Potency [8] | outcome [9] | Potency [10] | Potency [11] | Potency [12] | outcome [13] | Potency [14] | outcome [15] | Potency [16] | Potency [17] | outcome [18] | outcome [19] | Potency [20] |
| --- | --- | --- | --- | --- | --- | --- | --- | --- | --- | --- | --- | --- | --- | --- | --- | --- | --- | --- | --- | --- |
| O=C(CBr)c1ccccc1 | inactive | inactive | inactive | inactive | inactive | inactive | inactive | inactive | inactive | inactive | inactive | inactive | inactive |  |  |  |  |  |  |  |
| C=CCC1([C@H](C)CCC)C(=O)NC(=O)NC1=O | inactive | inactive | inactive | inactive | inactive |  | inactive | inactive | inactive | inactive | inactive |  |  | inactive | inactive | inactive | inactive | inactive | inactive |  |
| CC(=O)NC1CCSC1=O (stereo not given) | inactive | inactive | inactive | inactive | inactive |  | inactive | inactive | inactive | inactive |  | inactive |  | inactive | inactive | inactive | inactive | inactive | inactive | inactive |
| C=CC(=O)OC(C)(C)C | inactive | inactive | inactive | inactive | inactive | inactive | inactive | inactive | inactive | inactive |  | inactive |  | inactive | inactive |  | inactive | inactive |  |  |
| N#Cc1ccc(Cl)cc1 | inactive | inactive | inactive | inactive | inactive | inactive | inactive | inactive | inactive |  |  | inactive |  | inactive | inactive | inactive | inactive | inactive | inactive | inactive |
| CC(C)=CCOc1c2occc2cc2ccc(=O)oc12 | inactive | 3.76 µM (active) | inactive | inactive | inactive | inactive | inactive | inactive | inactive | inactive | inactive | inactive |  | inactive | inactive | inactive | inactive | inactive |  |  |
| N#CCc1ccccc1 | inactive | inactive | inactive | inactive | inactive | inactive | inactive | inactive | inactive | inactive |  | inactive |  | inactive |  | inactive | inactive | inactive | inactive |  |
| CCCCC(CC)COP(=O)(Oc1ccccc1)Oc1ccccc1 (stereo not given) | inactive | inactive | inactive | inactive | inactive | inactive | inactive |  | inactive |  |  | inactive |  | inactive | inactive | inactive | inactive | inactive | inactive |  |
| Cn1cc[n+](C)c1 (tested in a mixture with another compound) | inactive | inactive | inactive | inactive | inactive |  | inactive | inactive | inactive | inactive | inactive | inactive | inactive | inactive | inactive |  | inactive |  |  | inactive |
| O=S(=O)(Cl)c1ccccc1 | inactive | inactive | inactive | inactive | inactive | inactive | inactive | inactive | inactive |  | inactive | inactive |  | inactive | inactive | inactive |  | inactive | inactive | inactive |
| NC(=O)CI | inactive | inactive | inactive | inactive | inactive | inactive | inactive | inactive | inactive |  |  | inactive |  | inactive | inactive | inactive | inactive | inactive | inactive |  |
| CC(C)(Cl)[N+](=O)[O-] | inactive | inactive | inactive | inactive | inactive | inactive | inactive | inactive | inactive | inactive | inactive | inactive | inactive | inactive | inactive |  | inactive | inactive | inactive | inactive |
| CCCN(CC1CC1)c1c([N+](=O)[O-])cc(C(F)(F)F)cc1[N+](=O)[O-] | inactive | inactive | inactive | inactive | inactive | inactive | inactive | inactive | inactive | inactive | inactive | inactive |  | inactive | inactive | inactive | inactive |  |  |  |
| COc1c(C(C)(C)C)cc([N+](=O)[O-])c(C)c1[N+](=O)[O-] | inactive | inactive | inactive | inactive | inactive | inactive | inactive | inactive | inactive | inactive |  | inactive |  | inactive | inactive | inactive |  | inactive | inactive |  |
| O=[N+]([O-])C(Br)(CO)CO | 61.1 µM (active) | inactive | inactive | inactive | inactive |  | inactive | inactive | inactive | inactive | inactive | inactive |  | inactive | inactive | inactive | inactive |  |  |  |
| COC(=O)c1cncn1C(C)c1ccccc1 (stereo not given) | inactive | inactive | inactive | inactive | inactive | inactive | inactive | inactive | inactive | inactive |  | inactive |  | inactive | inactive | inactive | inactive |  | inactive |  |
| CC(Cl)C(C)Cl (stereo not given) | inactive | inactive | inactive | inactive | inactive | inactive | inactive | inactive | inactive | inactive | inactive | inactive |  | inactive |  | inactive | inactive |  |  | inactive |
| BrCC(Br)C1CCC(Br)C(Br)C1 (stereo not given) | inactive | inactive | inactive | inactive | inactive | inactive | inactive | inactive |  |  |  | inactive |  | inactive | inactive |  | inactive |  |  |  |

Source: PubChem BioAssay (Tox21)
